In PubChem BioAssay (NCI) one finds growth data, which are given here for seven molecules.

The structures appear in SMILES notation. This is part of a sample that, as a whole, favours compounds with a hit. Of some 83,000 tested, about 20% had one in any assay.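 Growth was measured after 48 h exposure to one concentration of compound in 96-well plates. Values under 10 count as active.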 Values without a mark were called inactive. Calls of active or inactive are those of the source.

Among the test systems are MOLT-4 leukemia; SR leukemia; RPMI-8226 leukemia; OVCAR-8 ovarian; OVCAR-5 ovarian; OVCAR-4 ovarian; SK-OV-3 ovarian; IGROV1 ovarian; OVCAR-3 ovarian; HS 578T breast; NCI/ADR-RES ovarian; T-47D breast; BT-549 breast; MDA-MB-435 melanoma; SW-620 colon; MCF7 breast; HCT-116 colon; HCC-2998 colon; KM12 colon.
Holding throughout (assay): NCI-60 one-dose screen, 48 h (100 = growth as untreated, 0 = no growth, -100 = all killed)
Holding throughout (details): 10 µM unless noted

As for `COc1cc2c(cc1OCCCn1c(-c3ccccn3)nc3ccccc31)N=C[C@@H]1CCCN1C2=O`, the growth with MOLT-4 leukemia is 8.22% (active); in the assay with SR leukemia, 3.55% (active); with RPMI-8226 leukemia, -37.5% (active); in the assay with OVCAR-8 ovarian, 25.5%; in the assay with OVCAR-5 ovarian, 2.58% (active); in the assay with OVCAR-4 ovarian it was 15.6%. For the same molecule, the growth was 30.8% in the assay with SK-OV-3 ovarian; -62.3% (active) with IGROV1 ovarian; 2.94% (active) with OVCAR-3 ovarian; -2.53% (active) in the assay with HS 578T breast; 3.97% (active) in the assay with NCI/ADR-RES ovarian; 35.4% with T-47D breast. In addition, the growth with BT-549 breast was -17.1% (active); in the assay on MDA-MB-435 melanoma it was -23.6% (active); in the assay on SW-620 colon, 0.272% (active); with MCF7 breast it was 1.32% (active); in the assay with HCT-116 colon it was -14.4% (active); with HCC-2998 colon, 2.04% (active). Also, the growth in the assay on KM12 colon was -31.7% (active).
For `N#C[Se]Cc1cc(-c2ccccc2)n(-c2ccc(S(N)(=O)=O)cc2)n1`, the growth with MOLT-4 leukemia is -28.4% (active); in the assay with SR leukemia, -32.5% (active); in the assay on RPMI-8226 leukemia it was -33.5% (active); in the assay on OVCAR-8 ovarian, 6.01% (active); in the assay with OVCAR-5 ovarian, -42.6% (active); with OVCAR-4 ovarian, 2.52% (active). Also, the growth in the assay on SK-OV-3 ovarian is -42.6% (active); with IGROV1 ovarian, -35.6% (active); in the assay with OVCAR-3 ovarian, -80.6% (active); with HS 578T breast it was -17.6% (active); in the assay on NCI/ADR-RES ovarian it was 35.4%; in the assay on T-47D breast, -1.52% (active). Also, the growth in the assay on BT-549 breast was -34.6% (active); in the assay with MDA-MB-435 melanoma it was -28.8% (active); in the assay with SW-620 colon it was -18.4% (active); in the assay on MCF7 breast it was -26.1% (active); with HCT-116 colon it was -59.4% (active); with HCC-2998 colon, 25.1%. In the assay with KM12 colon, the growth is -78.9% (active).
As to `C[N+]12CN3CN(CN(C3)C1)C2`, the growth in the assay with MOLT-4 leukemia is 123%; in the assay on SR leukemia, 138%; in the assay with RPMI-8226 leukemia, 88%; in the assay on OVCAR-8 ovarian, 100%; in the assay with OVCAR-5 ovarian, 82.7%; with OVCAR-4 ovarian, 105%. The growth is 118% with SK-OV-3 ovarian; 91.2% in the assay on IGROV1 ovarian; 115% with OVCAR-3 ovarian; 98% with HS 578T breast; 97.9% with NCI/ADR-RES ovarian; 93% in the assay with T-47D breast. In addition, the growth is 113% in the assay with BT-549 breast; 101% in the assay with MDA-MB-435 melanoma; 96.7% with SW-620 colon; 97.3% in the assay on MCF7 breast; 92.8% in the assay on HCT-116 colon; 99.3% in the assay on HCC-2998 colon. Moreover, the growth in the assay on KM12 colon is 111%.
Turning to `O=C1NC(=O)C(=Cc2cn(CCCCCCn3c4ccccc4c(=O)c4ccccc43)c3ccccc23)C(=O)N1`, the growth in the assay on MOLT-4 leukemia was 63.2%; in the assay with SR leukemia, 93.5%; with RPMI-8226 leukemia, 76.2%; with OVCAR-8 ovarian, 91.8%; with OVCAR-5 ovarian, 22.6%; in the assay with OVCAR-4 ovarian it was 85.8%. The growth with SK-OV-3 ovarian is 77.5%; in the assay with IGROV1 ovarian, 79.2%; in the assay on OVCAR-3 ovarian, 99.2%; with HS 578T breast it was 103%; with NCI/ADR-RES ovarian, 83.9%; in the assay on T-47D breast, 60.6%. In addition, the growth with BT-549 breast is 94.3%; with MDA-MB-435 melanoma it was 102%; with SW-620 colon, 93.8%; in the assay on MCF7 breast it was 71.6%; with HCT-116 colon, 70.2%; in the assay with HCC-2998 colon, 96.8%. Moreover, the growth in the assay on KM12 colon was 95.8%.
On to `COC(=O)[C@@H](NC(=O)c1cn(CCC2CCCCC2)c2ccccc12)C(C)(C)C`, for which the growth in the assay with MOLT-4 leukemia was 64.3%; in the assay on SR leukemia it was 61.3%; in the assay with RPMI-8226 leukemia, 64.9%; in the assay with OVCAR-8 ovarian, 77.7%; with OVCAR-5 ovarian, 82%; in the assay on OVCAR-4 ovarian it was 68.7%. For the same molecule, the growth in the assay with SK-OV-3 ovarian was 79.2%; in the assay on IGROV1 ovarian, 62.3%; with OVCAR-3 ovarian, 77.4%; in the assay on HS 578T breast, 83.9%; in the assay with NCI/ADR-RES ovarian, 73.6%; with T-47D breast, 61.9%. Besides, the growth is 84.1% in the assay on BT-549 breast; 83.3% in the assay on MDA-MB-435 melanoma; 86.3% in the assay on SW-620 colon; 75% with MCF7 breast; 64.2% with HCT-116 colon; 86.3% in the assay with HCC-2998 colon. Moreover, in the assay on KM12 colon, the growth was 69.8%.
With `CCOC(=O)[C@@H](C)C[C@H](Cc1ccccc1)NC(=O)c1csc([C@@H](C[C@H](C(C)C)N(C)C(=O)[C@@H](NC(=O)[C@H]2C[C@H](O)CCN2C)C(C)C)OC(C)=O)n1`, the growth was 11.9% in the assay on MOLT-4 leukemia; 5.63% (active) in the assay on SR leukemia; 5.82% (active) in the assay on RPMI-8226 leukemia; 14.8% in the assay on OVCAR-8 ovarian; 41.8% in the assay on OVCAR-5 ovarian; 35.2% with OVCAR-4 ovarian. Besides, the growth was 7.61% (active) in the assay on SK-OV-3 ovarian; 20.3% in the assay with IGROV1 ovarian; 5.22% (active) in the assay with OVCAR-3 ovarian; 19.4% with HS 578T breast; 45.3% in the assay with NCI/ADR-RES ovarian; 79.4% with T-47D breast. The growth was -31.9% (active) in the assay on BT-549 breast; -40.9% (active) with MDA-MB-435 melanoma; 25.1% in the assay with SW-620 colon; 20% in the assay with MCF7 breast; -12.6% (active) with HCT-116 colon; 19.6% with HCC-2998 colon. For the same molecule, in the assay with KM12 colon, the growth is 5.96% (active).
For `CCCCCSC1C2C(=O)C(Br)=CC13CCNc1c(O)c4c5c(c13)=[N+]2CCC=5C=N4` (stereo not drawn), the growth in the assay on MOLT-4 leukemia is -45.5% (active); in the assay with SR leukemia, -14.1% (active); with RPMI-8226 leukemia it was -17% (active); with OVCAR-8 ovarian, -30.2% (active); in the assay with OVCAR-5 ovarian, -55.2% (active); in the assay on OVCAR-4 ovarian it was -88.6% (active). For the same molecule, the growth with SK-OV-3 ovarian is -2.42% (active); with IGROV1 ovarian it was -64.6% (active); with OVCAR-3 ovarian, -79.5% (active); in the assay on HS 578T breast it was 4.01% (active); with NCI/ADR-RES ovarian it was 29.1%; with T-47D breast, -48.2% (active). In addition, the growth is 36.1% with BT-549 breast; -81.1% (active) in the assay with MDA-MB-435 melanoma; -54.5% (active) with SW-620 colon; -54.9% (active) in the assay on MCF7 breast; -92.3% (active) with HCT-116 colon; -68.4% (active) in the assay with HCC-2998 colon. Moreover, the growth with KM12 colon is 2.34% (active).
